From PubChem BioAssay (NCI)
The panel holds about 83,000 compounds, 20% with a hit somewhere; the sample as a whole holds those more often.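 The test compound was applied at a single concentration to cells in 96-well plates for 48 hours, and percent growth was recorded.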 A number with no mark means an inactive call. Active and inactive are the calls of the source. How the source made its calls: active means growth percent below 10; inactive means the rest.

How the values were obtained:
Test in all cases: NCI-60 one-dose screen, 48 h (100 = growth as untreated, 0 = no growth, -100 = all killed)
Conditions in all cases: 10 µM unless noted
SK-MEL-2 melanoma = test system: SK-MEL-2 melanoma
EKVX NSCLC = test system: EKVX NSCLC
SN12C renal = test system: SN12C renal
UO-31 renal = test system: UO-31 renal
TK-10 renal = test system: TK-10 renal
ACHN renal = test system: ACHN renal
CAKI-1 renal = test system: CAKI-1 renal
A498 renal = test system: A498 renal
CCRF-CEM leukemia = test system: CCRF-CEM leukemia
MOLT-4 leukemia = test system: MOLT-4 leukemia
RPMI-8226 leukemia = test system: RPMI-8226 leukemia
OVCAR-8 ovarian = test system: OVCAR-8 ovarian
OVCAR-5 ovarian = test system: OVCAR-5 ovarian
OVCAR-4 ovarian = test system: OVCAR-4 ovarian
SK-OV-3 ovarian = test system: SK-OV-3 ovarian
OVCAR-3 ovarian = test system: OVCAR-3 ovarian
HS 578T breast = test system: HS 578T breast
NCI/ADR-RES ovarian = test system: NCI/ADR-RES ovarian
IGROV1 ovarian = test system: IGROV1 ovarian
SR leukemia = test system: SR leukemia

Row | Compound | growth (SK-MEL-2 melanoma) | growth (EKVX NSCLC) | growth (SN12C renal) | growth (UO-31 renal) | growth (TK-10 renal) | growth (ACHN renal) | growth (CAKI-1 renal) | growth (A498 renal) | growth (CCRF-CEM leukemia) | growth (MOLT-4 leukemia) | growth (RPMI-8226 leukemia) | growth (OVCAR-8 ovarian) | growth (OVCAR-5 ovarian) | growth (OVCAR-4 ovarian) | growth (SK-OV-3 ovarian) | growth (OVCAR-3 ovarian) | growth (HS 578T breast) | growth (NCI/ADR-RES ovarian) | growth (IGROV1 ovarian) | growth (SR leukemia)
1 | COC(=O)c1c(NC(=O)CSc2nnnn2-c2ccc(OC)cc2)sc(C)c1C | 18.8% | 74.8% | 81.6% | 84.6% | 152% | 87.3% | 102% | 110% | 83.8% | 90.8% | 89.8% | 87% | 103% | 94.5% | 95.9% | 99.2% | 31.7% | 83.9% |  | 
2 | O=C(/C=C/c1ccc([N+](=O)[O-])cc1)c1ccc2c3c(cccc13)CC2 | -24.8% (active) | 87.3% | 89.8% | 19.2% | 107% | 99.1% | 72.1% | -63.2% (active) | 35.5% | 62.7% | -14.1% (active) | 28.7% | 89.8% | 75.8% | 91.4% | 66.9% | -4.95% (active) | 83.3% |  | 
3 | O=C(Nc1nc2ccc(OC(F)(F)F)cc2s1)c1ccc(F)cc1 | -22.6% (active) | 15.6% | 13.3% | -4.24% (active) | 21.8% | 7.56% (active) | 6.43% (active) | 16.4% | 32.1% | 13.8% |  | 17.8% | 43% | 25.5% | 4.63% (active) | -37.8% (active) | 38.6% | 6.2% (active) | 31.1% | 
4 | COc1cc(/C=N/OC(=O)Nc2ccccc2)cc(OC)c1OC | 115% | 117% | 94.4% | 69% | 99% | 107% | 110% |  | 98.1% | 100% | 93.7% | 113% | 104% | 105% | 104% | 114% | 114% | 109% | 95.9% | 89.7%
